Source: PubChem BioAssay AID1835 (Johns Hopkins Ion Channel Center, 2009)
The campaign covered roughly 2,400 compounds. About 750 (31%) were called active. The list shows a part of the results. A number with no mark means an inactive call.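 The calls were made as follows: active = median signal gain over dofetilide-blocked control wells reaching their mean plus 3 SD, so readout 1 at least 0; inactive = the rest.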

These compounds were tested against Voltage-gated inwardly rectifying potassium channel KCNH2 (Homo sapiens) (UniProt Q12809) (assay: modulators restoring hERG flux under dofetilide – cell-based, thallium flux, duplicate retest, dofetilide IC70, confirmation (AID 1835)). Conditions: hERG cell line, FluxOR thallium flux, dofetilide-blocked; at 10 µM; hits give high values.
Sequence of Voltage-gated inwardly rectifying potassium channel KCNH2 (Homo sapiens) (Q12809 whole entry, looked up): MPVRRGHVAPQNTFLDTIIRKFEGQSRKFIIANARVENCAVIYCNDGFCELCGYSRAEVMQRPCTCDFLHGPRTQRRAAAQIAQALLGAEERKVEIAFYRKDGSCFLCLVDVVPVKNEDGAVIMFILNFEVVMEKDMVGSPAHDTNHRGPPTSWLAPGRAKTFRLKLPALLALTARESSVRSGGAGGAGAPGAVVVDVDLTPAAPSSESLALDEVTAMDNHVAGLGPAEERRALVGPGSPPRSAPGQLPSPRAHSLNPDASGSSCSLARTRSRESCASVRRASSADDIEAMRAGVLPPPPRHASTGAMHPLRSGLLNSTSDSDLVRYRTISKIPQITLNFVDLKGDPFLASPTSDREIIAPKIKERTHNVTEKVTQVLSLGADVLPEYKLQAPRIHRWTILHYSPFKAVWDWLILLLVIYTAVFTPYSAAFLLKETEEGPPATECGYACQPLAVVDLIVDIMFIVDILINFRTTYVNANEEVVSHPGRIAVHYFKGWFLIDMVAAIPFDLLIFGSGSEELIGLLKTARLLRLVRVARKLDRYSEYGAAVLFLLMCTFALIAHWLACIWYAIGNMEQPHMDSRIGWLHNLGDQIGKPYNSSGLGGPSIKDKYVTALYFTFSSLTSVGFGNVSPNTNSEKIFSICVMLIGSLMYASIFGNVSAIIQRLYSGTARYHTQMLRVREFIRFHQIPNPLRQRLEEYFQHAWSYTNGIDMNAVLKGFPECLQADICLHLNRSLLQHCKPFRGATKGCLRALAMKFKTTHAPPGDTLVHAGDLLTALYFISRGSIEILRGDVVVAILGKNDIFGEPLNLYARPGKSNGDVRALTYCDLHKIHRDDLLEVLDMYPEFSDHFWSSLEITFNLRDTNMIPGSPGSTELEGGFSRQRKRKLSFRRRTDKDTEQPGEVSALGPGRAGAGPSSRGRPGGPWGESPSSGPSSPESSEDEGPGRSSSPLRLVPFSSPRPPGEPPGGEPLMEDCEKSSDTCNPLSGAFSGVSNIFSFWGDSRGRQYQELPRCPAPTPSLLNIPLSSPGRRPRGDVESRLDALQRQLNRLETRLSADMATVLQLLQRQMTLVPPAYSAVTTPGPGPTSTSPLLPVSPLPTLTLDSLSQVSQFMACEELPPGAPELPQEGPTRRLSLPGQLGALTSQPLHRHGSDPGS
For `COc1ccc(C(=O)CC(=O)C(=O)Nc2ccccc2Cl)cc1`, the activity increase over dofetilide control, less the hit threshold was 31% (active).
Work on `CCCCOC(=O)Nc1nnc(C(C)C)s1` yielded an activity increase over dofetilide control, less the hit threshold of -14%.
`O=C(Nc1ccccc1)N1CCSc2cc(Cl)ccc21` gave an activity increase over dofetilide control, less the hit threshold of -1%.
Compound `CC1CCN(c2ccccc2NC(=S)NC(=O)c2ccco2)CC1` has an activity increase over dofetilide control, less the hit threshold of -6%.
For `CCOc1cc(N2CCOCC2)c(OCC)cc1NC(=O)Cn1nc(C)c([N+](=O)[O-])c1C`, the activity increase over dofetilide control, less the hit threshold was 16% (active).
For `CC(C)OC(=O)c1c2nc3ccccc3nc2n2c1[nH]c(=O)c1ccccc12`, the activity increase over dofetilide control, less the hit threshold was 85% (active).
In the case of `CCn1c(O)c(N=NC2=NC(=O)CS2)c2cc(C)ccc21`, the activity increase over dofetilide control, less the hit threshold is reported as -10%.
With `CCN(CC)C(=S)NC(=O)c1ccc(Cl)cc1Cl` the activity increase over dofetilide control, less the hit threshold was 11% (active).
For `N#Cc1cc(-c2ccccc2)nnc1Oc1ccccc1`, the activity increase over dofetilide control, less the hit threshold was -1%.
Compound `CCOC(=O)N1CCN(C(=O)CSc2nnc(-c3ccccc3OC)o2)CC1` has an activity increase over dofetilide control, less the hit threshold of -8%.
`CCC1=C(OC(=O)N(CC)CC)N2C(=O)OC(=NCC3CC3)[C@]2(C)[C@H]2C1=CC[C@H]1C(=O)N(C)C(=O)[C@H]12` showed an activity increase over dofetilide control, less the hit threshold of -1%.
For `NC(=O)c1cccnc1Nc1cccc([N+](=O)[O-])c1`, the activity increase over dofetilide control, less the hit threshold was 10% (active).
For `CCOC(=O)C(=CNc1ccc(N2CCOCC2)cc1)C(=O)OCC`, the activity increase over dofetilide control, less the hit threshold was 0%.
For `COc1cc(Cl)cc(C(c2c(C(=O)O)[nH]c3ccccc23)c2c(C(=O)O)[nH]c3ccccc23)c1O`, the activity increase over dofetilide control, less the hit threshold was -20%.
For `Cc1cccc(/C=C2/S/C(=N/N=C3\CC4CCC3(C)C4(C)C)NC2=O)c1` (stereo not drawn), the activity increase over dofetilide control, less the hit threshold was 5% (active).
`CCCOC(=O)CN1C(=O)c2ccc(C(=O)OCCC)cc2C1=O` showed an activity increase over dofetilide control, less the hit threshold of -8%.
`COc1ccc(NC(=S)NC(=O)c2csnn2)cc1` was tested, and the activity increase over dofetilide control, less the hit threshold was 23% (active).
For `S=c1[nH]nc(-c2ccccn2)n1/N=C/c1ccc(-c2ccccc2Br)o1`, the activity increase over dofetilide control, less the hit threshold was -16%.
In the case of `CCOC(=O)c1c(NS(=O)(=O)Cc2ccccc2)sc2c1CCCC2`, the activity increase over dofetilide control, less the hit threshold is reported as 69% (active).
`CC(C)Oc1cccc(C(=O)NC(=S)N2CCN(c3ccc(C(F)(F)F)cc3[N+](=O)[O-])CC2)c1` was tested, and the activity increase over dofetilide control, less the hit threshold was -8%.
`CCCNS(=O)(=O)c1ccc(OCC(=O)Nc2ccc3c(c2)OCCO3)cc1` was tested, and the activity increase over dofetilide control, less the hit threshold was -10%.
`CCSc1nc(=S)cc(C)[nH]1` was tested, and the activity increase over dofetilide control, less the hit threshold was 49% (active).
`C=CCN(c1cccc(C(F)(F)F)c1)S(=O)(=O)c1cccc(C(=O)OCC(=O)Nc2ccccc2)c1` was tested, and the activity increase over dofetilide control, less the hit threshold was -6%.
`CCOC(=O)C1C(c2ccccc2)C(C(=O)OCC)C1c1ccccc1` (stereo not drawn) gave an activity increase over dofetilide control, less the hit threshold of -6%.
Compound `CC(C)CN(C(=O)COC(=O)CNC(=O)c1ccccc1F)c1c(N)n(Cc2ccccc2)c(=O)[nH]c1=O` has an activity increase over dofetilide control, less the hit threshold of -11%.
`O=[N+]([O-])c1ccc(Nc2ccccc2F)nc1` showed an activity increase over dofetilide control, less the hit threshold of -3%.
With `CCC1(C)Cc2c(sc3[nH]c(=S)n(Cc4ccccc4)c(=O)c23)CO1` (stereo not drawn) the activity increase over dofetilide control, less the hit threshold was 30% (active).
Work on `CC1CCCC(C(=O)OCc2ccccc2)N1` (stereo not drawn) yielded an activity increase over dofetilide control, less the hit threshold of -3%.
In the case of `Cc1ccc(-n2c(=O)c3cc4c(=O)n(-c5ccc(C)c(C)c5)c(=O)c4c(C(=O)c4ccc(C(=O)O)cc4)c3c2=O)cc1C`, the activity increase over dofetilide control, less the hit threshold is reported as -8%.
For `N#Cc1ccc(-c2nc3ccc(Br)cc3c(=O)n2O)cc1`, the activity increase over dofetilide control, less the hit threshold was 1% (active).
In the case of `CN(C)c1ccc(C(CNS(=O)(=O)c2ccc([N+](=O)[O-])cc2)N2CCCC2)cc1` (stereo not drawn), the activity increase over dofetilide control, less the hit threshold is reported as -24%.
With `O=C(CSc1nnc(SCc2ccccc2)s1)N/N=C/c1ccc(Cl)cc1Cl` the activity increase over dofetilide control, less the hit threshold was -6%.
With `CCCCn1nnc(NC(=O)c2ccc(-c3cccc([N+](=O)[O-])c3)o2)n1` the activity increase over dofetilide control, less the hit threshold was -6%.
`Cc1cc(C(=O)NCc2ccc(S(N)(=O)=O)cc2)ccc1[N+](=O)[O-]` gave an activity increase over dofetilide control, less the hit threshold of -15%.
Compound `CS(=O)(=O)N1CCC(C(=O)Nc2c(F)cccc2F)CC1` has an activity increase over dofetilide control, less the hit threshold of -6%.
`Cc1ccc(C(C)NC(=O)C2CCCC2)cc1C` (stereo not drawn) was tested, and the activity increase over dofetilide control, less the hit threshold was 4% (active).
Work on `O=C(C[n+]1ccccc1)N/N=C/c1ccc(Cl)c(Cl)c1` yielded an activity increase over dofetilide control, less the hit threshold of -13%.
`Cc1cc(NC(=O)/C(C#N)=C/c2ccco2)n(-c2ccccc2)n1` showed an activity increase over dofetilide control, less the hit threshold of -12%.
Work on `CC(=O)Nc1ccc(S(=O)(=O)N2CCC(C(=O)O)CC2)cc1` yielded an activity increase over dofetilide control, less the hit threshold of -6%.
With `C=CCN(CC=C)C(=S)NC(=O)c1ccc(OC)cc1` the activity increase over dofetilide control, less the hit threshold was 23% (active).
Work on `CC(C)(C)c1ccc(Cn2nc(CC(=O)O)c3ccccc3c2=O)cc1` yielded an activity increase over dofetilide control, less the hit threshold of -9%.
With `C/C(=N\Nc1nc(C)c(C)s1)c1ccc([N+](=O)[O-])cc1` the activity increase over dofetilide control, less the hit threshold was 22% (active).
`CC(/C=C1\SC(=S)N(c2ccc(C(=O)O)cc2)C1=O)=C\c1ccccc1` showed an activity increase over dofetilide control, less the hit threshold of -15%.
With `Cc1ccc2c(c1)c1c(n2CC(O)Cn2nc(C)c(Br)c2C)CCCC1` (stereo not drawn) the activity increase over dofetilide control, less the hit threshold was -8%.
In the case of `CCOC(=O)N/N=C/C=C/c1ccccc1[N+](=O)[O-]`, the activity increase over dofetilide control, less the hit threshold is reported as 4% (active).
For `C/C(=N\NC(N)=S)c1ccncc1`, the activity increase over dofetilide control, less the hit threshold was -3%.
For `CN(C(=O)c1ccc(Cl)c(S(=O)(=O)N2CCOCC2)c1)c1ccccc1C(=O)O`, the activity increase over dofetilide control, less the hit threshold was 7% (active).
In the case of `O=C(NCCc1ccc(F)cc1)c1coc(=O)c(Br)c1`, the activity increase over dofetilide control, less the hit threshold is reported as -17%.
`COc1cc(NC(=O)CCCOc2ccc(Cl)cc2Cl)c(C(=O)O)cc1OC` showed an activity increase over dofetilide control, less the hit threshold of -6%.
In the case of `CN1CCN(c2nnc(-c3cccs3)c3ccccc23)CC1`, the activity increase over dofetilide control, less the hit threshold is reported as -13%.
In the case of `O=C(Nc1nnc(C2=COCCO2)o1)c1ccc(Br)cc1`, the activity increase over dofetilide control, less the hit threshold is reported as -42%.
`CC(C)(C)NC(=O)C(=O)NNC(=O)COc1ccccc1` was tested, and the activity increase over dofetilide control, less the hit threshold was -4%.
Compound `CCC1=NN(C(=O)c2ccc(Cl)cc2)C(O)(c2ccccc2)C1` (stereo not drawn) has an activity increase over dofetilide control, less the hit threshold of -24%.
